Assay results published in PubChem BioAssay AID1852 (Sanford-Burnham Center for Chemical Genomics, 2009).
In all, about 2,500 compounds went through this assay and about 1,100 (44%) were called active.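 Rule for the calls: active = inhibition above 50% at 4 µM in the single-point screen; inactive = inhibition of 50% or less.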 The set was probably picked from earlier hits. The list shows a part of the results.

Experiment: blockers of TNF-a NF-kB luciferase induction – cell-based, HEK293T NF-kB-Luc, luminescence, selectivity assay for NOD1/NOD2 signaling inhibitor project, primary screen (AID 1852)
Conditions: TNF-a induced, 14 h, at 4 µM, stronger effect = higher value

Row | SMILES | inhibition
1 | Oc1nc(Nc2cccc(Cl)c2)sc1/C=C1\C=Nc2ccccc21 | -12.4% (inactive)
2 | Cc1nn(C(C)(C)C)c(C)c1/C=N/OC(=O)Nc1ccc(Cl)cc1 | 71.3% (active)
3 | O=C(N/N=C/c1ccc([N+](=O)[O-])s1)c1ccccc1Br | 50.8% (active)
4 | O=C(Nc1ccc(Cl)cc1)c1cccc(N2C(=O)C3C4CCC(C4)C3C2=O)c1 (configuration not stated) | 3.3% (inactive)
5 | C/C(=N\NC(=O)Cc1ccc(Cl)cc1)c1ccccn1 | 101% (active)
6 | CN(C)c1cc[n+](CC(=O)c2ccc(-c3ccccc3)cc2)cc1 | 47.3% (inactive)
7 | COCCC1CCCCN1C(=O)c1cc(COc2ccc(-n3cncn3)cc2)on1 (configuration not stated) | 15.4% (inactive)
8 | Cc1csc(NC(=O)C2CC(=O)N(c3ccc(C)c(C)c3)C2)n1 (configuration not stated) | -11.9% (inactive)
9 | CCc1ccc(N(CC)c2ncnc3nc[nH]c23)cc1 | 82.5% (active)
10 | CCOc1ccc(/C=C/C(O)=C2/C(=O)N(C)C3(C)CC2c2ccccc2O3)cc1OC (configuration not stated) | 51.8% (active)
11 | O=[N+]([O-])c1ccc(Sc2cccc3cccnc23)c([N+](=O)[O-])c1 | 103% (active)
12 | Oc1ccc2ccccc2c1N=Nc1ccccn1 | 95.8% (active)
13 | Oc1ccc(CCNc2ncnc3ccc(Cl)cc23)cc1 | 86.6% (active)
14 | C=C1C(=O)O[C@@H]2C[C@@H](C)[C@@H]3C=CC(=O)[C@@]3(C)[C@@H](OC(C)=O)[C@H]12 | 101% (active)
15 | Cc1ccccc1-n1nnnc1Sc1nnnn1-c1ccccc1 | 75.4% (active)
16 | Cc1cc(-c2n[nH]c(=S)n2/N=C/C(Br)=C/c2ccccc2)n[nH]1 | 23.7% (inactive)
17 | O=C(Nc1cccc(-c2ccc(N3CCCCC3)nn2)c1)C(F)(F)F | -90.7% (inactive)
18 | CCN1CCN(S(=O)(=O)c2c(C)cc(C)cc2C)CC1 | 54.2% (active)
19 | CC(=O)Nc1ccc(S(=O)(=O)Nc2ccc3c(c2)CCC3)cc1 | 85% (active)
20 | O=C(COc1ccc2ccccc2c1)Nc1ccc(Br)cc1C(=O)O | -2.8% (inactive)
21 | CCc1ccc(CN(C)C(=O)CCc2nc3ccccc3n(-c3ccc(OC)cc3)c2=O)cc1 | 41.1% (inactive)
22 | Cc1cccc(CN2CCN(C(=O)CCl)CC2)c1 | 36% (inactive)
23 | CN1/C(=C\C=[N+](C)c2ccccc2)C(C)(C)c2ccccc21 | 49.5% (inactive)

Row | SMILES | inhibition
24 | N#Cc1c(-c2cccs2)nc(SCc2ccc(Cl)cc2)[nH]c1=O | 31.4% (inactive)
25 | Cc1ccc(Nc2c([N+](=O)[O-])c(=O)oc3ccccc23)cc1C | 6.4% (inactive)
26 | Cc1ccc(C(C)C)c(OCc2ccc(C(=O)N/N=C/c3cccc(O)c3O)cc2)c1 | 17.2% (inactive)
27 | Cc1ccc(NC(=O)Cc2ncc(C(F)(F)F)cc2Cl)cc1Cl | -15.6% (inactive)
28 | NC(=O)c1c(NC(=O)C(=O)N2CCOCC2)sc2c1CCCC2 | 29.8% (inactive)
29 | O=C(/C(=C\c1ccccc1)c1nc2ccccc2[nH]1)c1ccc(Cl)cc1 | 94.9% (active)
30 | O=C1NC(=S)S/C1=C\c1cc2ccccc2nc1N1CCCCC1 | 42% (inactive)
31 | Cc1ccc(-c2nc(NC(=O)c3nn(C)cc3[N+](=O)[O-])sc2C)cc1 | 39.6% (inactive)
32 | Cn1c2c(c(=O)n(C)c1=O)C(C(F)(F)F)(C(F)(F)F)N=C(c1ccc(Cl)cc1)N2 | 73.2% (active)
33 | Cc1cc(C)cc(OCC(=O)OC/C(O)=C(\C#N)c2nc3ccccc3[nH]2)c1 | 103% (active)
34 | O=C(/C=C/c1ccco1)NCC1COc2ccccc2O1 (configuration not stated) | -14.9% (inactive)
35 | Cc1ccc(S(=O)(=O)Nc2cccc3cccnc23)cc1 | 105% (active)
36 | Cc1ccc(S(=O)(=O)n2c(N)nc3ccccc32)cc1 | -1.7% (inactive)
37 | CC(=O)O[C@]1(C(C)=O)CC[C@H]2[C@@H]3C=CC4=CC(=O)C=C[C@]4(C)[C@H]3CC[C@@]21C | 32.7% (inactive)
38 | O=C(CCCn1c(=S)[nH]c2cc3c(cc2c1=O)OCO3)N1CCN(c2ccc(Cl)cc2)CC1 | 35.9% (inactive)
39 | O=C(Nc1nnc(-c2ccc3c(c2)CCCC3)o1)c1ccc(Cl)cc1Cl | 101% (active)
40 | COc1ccc(C(=O)Nc2nc3ccccc3s2)c(OC)c1 | 88% (active)
41 | Oc1cc2c(cc1C(c1ccc(Cl)c(Cl)c1)N1CCCC1)OCO2 (configuration not stated) | -22.5% (inactive)
42 | Cc1ccc(C(=O)Sc2cccccc2=O)cc1 | 103% (active)
43 | C=CC[n+]1c(-c2ccc(Cl)cc2Cl)csc1Nc1ccc(NC(C)=O)cc1 | 64% (active)
44 | Cc1cccc2cc(/C=N/NC(=O)c3ccccc3O)c(Cl)nc12 | 63.3% (active)
45 | Cc1cc(C(=O)CN2C(=O)c3ccccc3S2(=O)=O)c(C)n1CC1CCCO1 (configuration not stated) | 96.8% (active)
46 | COc1ccc(N2C(=O)C(Cl)=C(Oc3cccc(OC)c3)C2=O)cc1 | 13% (inactive)

Row | SMILES | inhibition
47 | CS(=O)(=O)c1ccc2nc(NC(=O)CCS(=O)(=O)c3ccccc3)sc2c1 | 36.3% (inactive)
48 | CC(C)(C)c1ccc(-n2ncc3c2CCCC3NC(=O)C2(C(N)=O)CC2)cc1 (configuration not stated) | 61.3% (active)
49 | Cc1cc(/C=N/Nc2nc(N)ncc2[N+](=O)[O-])c(C)n1-c1ccccc1F | 26.6% (inactive)
50 | CC(=O)Nc1ccc2nc(NC(=O)c3ccc([N+](=O)[O-])o3)sc2c1 | 18.3% (inactive)
51 | Cc1ccc(-c2ccc(=O)n(Cc3ccc(F)cc3)n2)cc1 | -22.8% (inactive)
52 | Cc1cc(C(=O)COc2cccnc2[N+](=O)[O-])c(C)n1-c1ccccc1F | 38.6% (inactive)
53 | COc1ccc(N(Cc2cc3cc(OC)ccc3[nH]c2=O)S(=O)(=O)c2ccc(NC(C)=O)cc2)cc1 | 16.3% (inactive)
54 | C=CCC1(CC=C)CCCN1C(=O)c1cc(COc2ccc(C)nc2)on1 | 52.5% (active)
55 | CCC(C)NC(=O)Cn1cnc2sc(C)c(S(=O)(=O)N3CCN(c4ccccc4OC)CC3)c2c1=O (configuration not stated) | 9.7% (inactive)
56 | O=C(O)c1cccc(-c2ccc(/C=N/n3cnc4sc5c(c4c3=O)CCCC5)o2)c1 | -30.8% (inactive)
57 | Cc1ccc(C)c(N2CCN(C(=O)CCCCCn3c(=S)[nH]c4ccc(N5CCOCC5)cc4c3=O)CC2)c1 | 96.5% (active)
58 | C/C(=N\NC(=O)c1ccc(Cl)c(Cl)c1)c1ccccn1 | 102% (active)
59 | O=C(CCl)N=c1sccn1Cc1ccccc1Cl | 48.8% (inactive)
60 | N=C1SCC(=O)N1c1ncc(Cc2ccccc2Cl)s1 | 97.5% (active)
61 | CCCCCCc1cc2cc(-c3nnc(-c4ccccc4O)o3)c(=O)oc2cc1O | 22.1% (inactive)
62 | Cc1ccccc1C(=O)N1CCN(c2ccccn2)CC1 | 48.2% (inactive)
63 | N#C/C(=C\C=C\c1ccccc1[N+](=O)[O-])C(=O)NC1CCCCC1 | 61.6% (active)
64 | Cc1ccc(S(=O)(=O)Nc2cc(C)c(O)cc2C)cc1 | 29.5% (inactive)
65 | CCc1nnc(NC(=O)c2ccc(Cl)c(S(=O)(=O)N3CCc4ccccc4C3)c2)s1 | 31.8% (inactive)
66 | Cc1onc(-c2ccccc2)c1C(=O)Nc1ncc([N+](=O)[O-])s1 | 48.5% (inactive)
67 | COc1ccc(C(=O)Nc2sc3c(c2C(=O)NCc2ccco2)CCCC3)cc1OC | -42.2% (inactive)
